# From PubChem BioAssay (EPA / NIEHS)
# “And” between values parts separate entries of the source, which are not always exact repeats. Equal values may be shown once. Inconclusive results are not listed. More than one record can exist for a structure, and the calls need not agree. The source made the active and inactive calls. Rule for the calls, unless noted: active = hit-call score of the fitted dose curve at least 0.9, where 1 is the maximum; inconclusive = response in the unintended direction; inactive = score below 0.9.
# Columns and labels:
# [1] = target: Cellular tumor antigen p53 (Homo sapiens) (UniProt P04637); test: TOX21_p53_BLA_p2_ratio: Tox21 HCT-116 p53 Agonism Beta-lactamase Assay, Ratio, Phase 2 (AID 2283592)
# Cellular tumor antigen p53 (Homo sapiens), sequence (P04637 whole entry, looked up): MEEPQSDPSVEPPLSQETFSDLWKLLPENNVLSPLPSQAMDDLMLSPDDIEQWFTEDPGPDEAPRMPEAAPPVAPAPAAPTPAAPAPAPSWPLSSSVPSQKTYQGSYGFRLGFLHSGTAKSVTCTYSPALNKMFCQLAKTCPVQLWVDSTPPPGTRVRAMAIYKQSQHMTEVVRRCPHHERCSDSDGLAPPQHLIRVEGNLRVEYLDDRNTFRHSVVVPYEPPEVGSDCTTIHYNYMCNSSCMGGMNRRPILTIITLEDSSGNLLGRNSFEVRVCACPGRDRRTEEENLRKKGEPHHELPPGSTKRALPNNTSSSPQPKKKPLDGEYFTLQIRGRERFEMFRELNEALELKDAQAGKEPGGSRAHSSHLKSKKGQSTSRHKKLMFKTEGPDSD
# Summary of the method: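 HCT116 cells carrying a p53-responsive beta-lactamase reporter were plated, incubated 5 h at 37C, then dosed with compounds in DMSO (217-fold dilution) for 16 h. CCF4-AM substrate was added for 2 h at room temperature; the 460/530 nm emission ratio gave gain-of-signal activity relative to DMSO.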
# [2] = TOX21_p53_BLA_p3_viability: Viability Assessment in the Tox21 HCT-116 p53 Agonism Beta-lactamase Assay, Phase 3 (AID 2283593);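 note: cells exposed to compound for 16 h before reading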
# Summary of the method: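 Cellular ATP was quantified by CellTiter-Glo luminescence, read after 30 min at room temperature. Beforehand, HCT116 cells (4000/well) received compound 5 h post-seeding, 217-fold diluted from DMSO, then incubated 16 h at 37C.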
# [3] = target: Cellular tumor antigen p53 (Homo sapiens) (UniProt P04637); test: TOX21_p53_BLA_p3_ratio: Tox21 HCT-116 p53 Agonism Beta-lactamase Assay, Ratio, Phase 3 (AID 2283596)
# Summary of the method: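 HCT116 p53-bla cells (4000/well) given compound in DMSO (217-fold dilution) after 5 h, incubated 16 h at 37C. CCF4-AM substrate 2 h at room temperature; 460/530 nm emission ratio, gain fitted against DMSO.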
# [4] = TOX21_p53_BLA_p4_viability: Viability Assessment in the Tox21 HCT-116 p53 Agonism Beta-lactamase Assay, Phase 4 (AID 2283597);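 note: hits lower the luminescence signal meaning cytotoxicity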
# Summary of the method: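 HCT116 p53-bla cells (4000/well) rested 5 h at 37C, then received compounds in DMSO (217-fold dilution) for 16 h at 37C, 5% CO2. CellTiter-Glo was added after the CCF4-AM read, and luminescence was read after 30 min at room temperature.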
# [5] = target: Cellular tumor antigen p53 (Homo sapiens) (UniProt P04637); test: TOX21_p53_BLA_p5_ratio: Tox21 HCT-116 p53 Agonism Beta-lactamase Assay, Ratio, Phase 5 (AID 2283599)
# Summary of the method: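 Beta-lactamase reporter ratio (blue 460 nm over green 530 nm, 405 nm excitation) after 2 h CCF4-AM loading, in HCT-116 cells exposed 16 h at 37 C to compounds pinned at 217-fold dilution. Increases relative to DMSO baseline scored.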
# [6] = TOX21_p53_BLA_p5_viability: Viability Assessment in the Tox21 HCT-116 p53 Agonism Beta-lactamase Assay, Phase 5 (AID 2283600)
# Summary of the method: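 Cells were plated at 4000/well, rested 5 h at 37C, then given compounds in DMSO (217-fold dilution) for 16 h at 37C, 5% CO2. Following the CCF4-AM beta-lactamase read, CellTiter-Glo was added and luminescence was read after 30 min at room temperature.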
# [7] = target: Cellular tumor antigen p53 (Homo sapiens) (UniProt P04637); test: TOX21_p53_BLA_p4_ratio: Tox21 HCT-116 p53 Agonism Beta-lactamase Assay, Ratio, Phase 4 (AID 2283601)
# Summary of the method: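 Signal is the blue/green (460nm/530nm) ratio of cleaved versus uncleaved CCF4-AM substrate, read after 2 h substrate loading. Cells were HCT116 carrying the p53-responsive beta-lactamase reporter, dosed 16 h at 37C, 5% CO2; CellTiter-Glo measured in parallel.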
# [8] = tested on: Thyroperoxidase (TPO), gene 54314; test: CCTE_Simmons_AUR_rTPO: CCTE's Amplex UltraRed Assay for Thyroperoxidase (TPO) Inhibition, Simmons Lab (AID 2283662);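 note: potency for loss of signal meaning inhibition of peroxidase activity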
# Summary of the method: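 Endpoint is decreased Amplex UltraRed fluorescence after a 30-min, 37C reaction of rat thyroid microsomes with 300 uM H2O2. Eight test concentrations (5 nM–87.5 uM final) in 0.5% DMSO, three biological replicates each.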
# [9] = CCTE_Simmons_CellTiterGLO_HEK293T: Viability Assessment in CCTE's Assays for Thyroperoxidase (TPO) Inhibition, Simmons Lab (AID 2283665);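 note: cells exposed to compound for 24 h before readout; actives reduce ATP signal below DMSO vehicle meaning cytotoxicity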
# Summary of the method: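 HEK293T cells in DMEM with 1% FBS were dosed with 8 concentrations (5 nM–87.5 uM final, 0.5% DMSO) for 24 hr at 37C; ATP content was read by CellTiter-Glo luminescence, loss-of-signal versus DMSO, three biological replicates.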
# [10] = target: Luciferin 4-monooxygenase (Photinus pyralis) (UniProt P08659); test: CCTE_Simmons_QuantiLum_inhib_2: CCTE's Firefly Luciferase Inhibition Assay, Simmons Lab (AID 2283767)
# Luciferin 4-monooxygenase (Photinus pyralis), sequence (P08659 whole entry, looked up): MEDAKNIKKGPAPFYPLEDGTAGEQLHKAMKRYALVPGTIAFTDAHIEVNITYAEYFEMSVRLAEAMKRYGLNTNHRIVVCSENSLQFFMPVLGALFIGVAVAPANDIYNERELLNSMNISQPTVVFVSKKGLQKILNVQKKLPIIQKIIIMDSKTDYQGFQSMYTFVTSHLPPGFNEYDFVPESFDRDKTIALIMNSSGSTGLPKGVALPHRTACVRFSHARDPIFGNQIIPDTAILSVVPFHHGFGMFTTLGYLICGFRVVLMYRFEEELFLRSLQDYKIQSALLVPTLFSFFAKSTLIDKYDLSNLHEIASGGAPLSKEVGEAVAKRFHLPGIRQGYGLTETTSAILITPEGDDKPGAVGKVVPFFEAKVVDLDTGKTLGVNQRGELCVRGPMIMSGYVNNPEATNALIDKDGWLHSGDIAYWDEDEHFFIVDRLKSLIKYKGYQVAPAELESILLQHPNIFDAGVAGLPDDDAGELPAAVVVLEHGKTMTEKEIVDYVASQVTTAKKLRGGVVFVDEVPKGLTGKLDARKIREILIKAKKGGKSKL
# Summary of the method: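 Recombinant firefly luciferase (5 ng/well, 200 mM potassium phosphate with 1 mg/ml BSA) was exposed to 8 concentrations from 5 nM to 87.5 uM (final, 0.5% DMSO) for 30 min at 37C in the dark. Loss of luminescence versus DMSO was read after injecting D-luciferin/ATP-analogue reagent.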
# [11] = ACEA_AR_agonist_AUC_viability: ACEA Biosciences xCELLigence Real-Time Cell Analysis on Androgen Receptor Agonism for Viability (AID 2283775)
# Summary of the method: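 Read-out is area under the impedance curve at 80 h post-dose in 22Rv1 cells, with DMSO as baseline and signal loss taken as reduced viability. Compounds ran in duplicate from 100 uM final.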
# [12] = ACEA_AR_antagonist_AUC_viability: ACEA Biosciences xCELLigence Real-Time Cell Analysis on Androgen Receptor Antagonism for Viability (AID 2283776);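 note: 22Rv1 human prostate cancer cells growing on impedance electrode plates; area under impedance growth curve at 80 h after dosing as viability; hits lower the growth signal relative to DMSO meaning cytotoxicity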
# Summary of the method: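 Viability endpoint from label-free cell-index monitoring: 22Rv1 cultures treated with an eight-point 1:4 dilution series starting at 100 uM final, AUC at 80 h fitted against DMSO.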
# [13] = CEETOX_H295R_MTT_cell_viability: Viability Assessment in the CeeTox HT-H295R MTT Assay (AID 2283718; active = hit-call score of the fitted dose curve at least 0.9, where 1 is the maximum; inactive = score below 0.9)
# Summary of the method: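 MTT reduction (0.5 mg/ml, 4 h at 37 C; absorbance at 570 and 650 nm) gave viability as background-corrected percent change versus controls. H295R cells had 48 h forskolin (10 uM) prestimulation, then 48 h chemical exposure at 0.1% DMSO.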
compound,measurement,setting,value
[Cl][Bi]([Cl])([c]1ccccc1)([c]1ccccc1)[c]1ccccc1,AC50,[1],18.4 µM (active)
same,AC50,[2],71.4 µM (active)
same,AC50,[3],76.2 µM (active)
same,AC50,[4],11.2 µM (active)
same,AC50,[5],67.7 µM (active)
same,AC50,[6],58.1 µM (active)
same,AC50,[7],14.1 µM (active)
CCCCC/C=C\C/C=C\CCCCCCCC(=O)OC,AC50,[1],74.7 µM (active)
same,outcome,[1],inactive
same,outcome,[2],inactive
same,outcome,[3],inactive
same,outcome,[4],inactive
same,AC50,[5],73.3 µM (active)
same,outcome,[5],inactive
same,outcome,[6],inactive
same,outcome,[7],inactive
same,AC50,[8],43.8 µM (active)
same,AC50,[9],58.4 µM (active)
same,outcome,[10],inactive
same,outcome,[11],inactive
same,outcome,[12],inactive
CCOC(=O)N1CCC(=C2c3ccc(Cl)cc3CCc3cccnc32)CC1,AC50,[1],36.5 µM (active) and 12.9 µM (active)
same,AC50,[2],79.9 µM (active)
same,outcome,[2],inactive
same,AC50,[3],43.3 µM (active) and 22.4 µM (active)
same,outcome,[4],inactive
same,AC50,[5],49.6 µM (active)
same,outcome,[5],inactive
same,AC50,[6],75.4 µM (active)
same,outcome,[6],inactive
same,outcome,[7],inactive
CC(=O)OCCC1CCCCC1,outcome,[1],inactive
same,outcome,[2],inactive
same,outcome,[3],inactive
same,outcome,[4],inactive
COc1c2ccoc2cc2oc(=O)ccc12,outcome,[1],inactive
same,outcome,[2],inactive
same,outcome,[3],inactive
same,outcome,[4],inactive
same,outcome,[5],inactive
same,outcome,[6],inactive
same,outcome,[7],inactive
C[C@]12CCC(=O)C=C1CC[C@@H]1[C@@H]2C(=O)C[C@@]2(C)[C@H]1CC[C@]2(O)C(=O)CO,outcome,[1],inactive
same,outcome,[2],inactive
same,outcome,[3],inactive
same,outcome,[4],inactive
same,outcome,[5],inactive
same,outcome,[6],inactive
same,outcome,[7],inactive
O=C(O)CC(C(=O)O)C(CC(=O)O)C(=O)O (configuration not stated),outcome,[1],inactive
same,outcome,[2],inactive
same,outcome,[3],inactive
same,outcome,[4],inactive
same,outcome,[5],inactive
same,outcome,[6],inactive
same,outcome,[7],inactive
O=C(Nc1ccccc1SSc1ccccc1NC(=O)c1ccccc1)c1ccccc1,AC50,[1],58.3 µM (active) and 56.6 µM (active)
same,outcome,[2],inactive
same,AC50,[3],72.5 µM (active)
same,outcome,[3],inactive
same,outcome,[4],inactive
same,AC50,[5],60 µM (active) and 53.4 µM (active)
same,outcome,[6],inactive
same,AC50,[7],65.5 µM (active) and 56.9 µM (active)
same,outcome,[13],inactive
Nc1nc2ccccc2[nH]1,outcome,[1],inactive
same,outcome,[2],inactive
same,outcome,[3],inactive
same,outcome,[4],inactive
same,outcome,[5],inactive
same,outcome,[6],inactive
same,outcome,[7],inactive
SCCc1cnccn1,AC50,[1],45.1 µM (active)
same,outcome,[2],inactive
same,AC50,[3],21.6 µM (active)
same,outcome,[4],inactive
same,AC50,[5],35.7 µM (active)
same,AC50,[7],60.3 µM (active)
C=CC(=O)NC(C)(C)CS(=O)(=O)O,outcome,[1],inactive
same,outcome,[2],inactive
same,outcome,[3],inactive
same,outcome,[4],inactive
same,outcome,[5],inactive
same,outcome,[6],inactive
same,outcome,[7],inactive
same,outcome,[11],inactive
O=C1c2cccc(O)c2C(=O)c2c(O)cc(CO)cc21,AC50,[1],31.7 µM (active)
same,outcome,[2],inactive
same,outcome,[3],inactive
same,outcome,[4],inactive
same,AC50,[5],33.3 µM (active)
same,outcome,[7],inactive
